# Screens from PubChem BioAssay.
# Pf growth 48h = inhibits P. falciparum growth in the first generation, 48 h | P. falciparum luciferase growth in erythrocytes, 48 h | Potency, µM (doses to about 28.7 µM), for inactives: at the highest dose activity change, negative = inhibition, usual class: inhibitors | hit rate 5.9% among 310,000 | AID 504832; note: potency is the fitted concentration of half-maximal effect; % is set by controls: 0 for no effect and ±100 for the full control effect
#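 Luciferase-expressing P. falciparum in infected erythrocytes (2% hematocrit, 0.1% parasitemia final) in RPMI 1640/0.5% Albumax were exposed to compound for 48 hours at 37 C, 5% CO2; growth read as luminescence.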
# Pf growth 96h = P. falciparum growth inhibition at 96 hour, primary screen for plastid delayed-death inhibitors; AID 504834; Potency, µM (series often up to 28.7 µM), for the others: at the top dose activity change, negative = inhibition, usual class: inhibitors; P. falciparum luciferase reporter growth, 96 h; hit rate 6.9% among 320,000; note: potency is the fitted concentration of half-maximal effect; % is set by controls: 0 for no effect and ±100 for the full control effect
#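 P. falciparum expressing integrated firefly luciferase, in erythrocytes at 2% hematocrit, 0.05% parasitemia, incubated with compounds 96 h at 37 C, 5% CO2. Growth inhibition read as loss of luminescence; two-generation exposure targets delayed-death apicoplast inhibitors.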
# Shiga toxin inh = blocks Shiga toxin action in Vero cells. Vero cells, Shiga toxin protein synthesis inhibition reporter. inhibition, % at 38.7 µM. hit rate 9.2% among 290,000. AID 2315; in the data active = inhibition mostly above about 28%, no sharp cut-off; inactive = mostly below about 43%; note: 0% is about no effect
# CHX counter = counter-screen for Shiga toxin inhibitors: cycloheximide protein synthesis inhibition | hit rate 12% among 300,000 | AID 2314 | max response, % | cell reporter, cycloheximide protein synthesis inhibition counterscreen; in the data active = max response mostly above about 13%, no sharp cut-off; inactive = mostly below about 14%; note: read at 38.3 µM for the half of the compounds with a filed dose; 0% is about no effect
# * hit, by the source's call; i = inactive; ? = inconclusive; · = no result shown; + = active, no number. A selection: hits, their analogues and other compounds. The true share with any hit is near 21%. Unless noted, calls come from the whole dose curve; as a rule, active = well fitted inhibition curve with a large enough effect; inconclusive = small, poorly fitted or top-dose-only effect, or another doubt; inactive = no such curve, though single readings can be large or run the other way.
SMILES,Pf growth 48h,Pf growth 96h,Shiga toxin inh,CHX counter
CCOc1ccc(-c2nnc(NC(=O)C3CCCC3)o2)cc1,57%,68%,42*,35*
Cn1ccnc1CN1CCCCC1C(=O)Nc1ccc(Oc2cccnc2)cc1 (configuration not stated),?,13µM*,7,0
CC1CC(C)CN(C(=O)COC(=O)c2ccc3ccccc3n2)C1 (configuration not stated),-8%,-2%,·,·
O=C(c1cc2c(s1)CCCC2)N1CCN(c2ccccc2)CC1,17%,38%,151*,24*
CCC(CC)COC(=O)C1=C(C)NC(=O)NC1c1ccc2c(c1)OCO2 (configuration not stated),29%,0.93µM*,-17,-3
COc1cc(-c2nnc(NC(=O)CS(=O)(=O)c3ccc(C)cc3)o2)cc(OC)c1OC,?,-14%,·,·
COc1ccc(C(=O)C[n+]2ccc3ccccc3c2C)cc1,?,?,94*,45*
NC(=O)C1(N2CCCCC2)CCN(c2nc(-c3ccc(Br)cc3)cs2)CC1,·,?,-28,-14
Cc1ccc2nc(NC(=O)c3cccc(-c4cc5ccccc5oc4=O)c3)sc2c1,139%,219%,41,13
O=C(COC(=O)c1ccc2ccccc2c1O)Nc1ccccc1,-23%,25%,·,·
COc1ccccc1-c1nc(C#N)c(N2CCCCCC2)o1,·,?,34,6
Cn1cc(Cl)c(C(=O)Nc2nccs2)n1,95%,?,71*,40*
COc1ccc(S(=O)(=O)N2CCN(C(=O)c3cc(C)oc3C)CC2)cc1OC,5%,?,·,·
O=C(CN1CCOCC1)N/N=C/C(Br)=C\c1ccccc1,30%,48%,17,12
CCc1ccccc1NC(=O)c1sc2nc(C)cc(C)c2c1N,0%,30%,50,12
Cn1nc(N)nc1N1CCN(c2ccc(F)cc2)CC1,-7%,-5%,-16,-9
COc1cc(Cl)ccc1OCc1cc(C(=O)N2CCCCCCC2)no1,0%,16%,84*,43*
Cc1sc(NC(=O)c2ccco2)c(CN2CCN(c3ccccn3)CC2)c1C,9.3µM*,8%,54,32*
Cc1cccc(N(C(=O)c2snc(C(N)=O)c2N)C(C(=O)NC2CCCC2)c2ccc(C)o2)c1 (configuration not stated),8.3µM*,28%,34,6
OCCc1ccc(-c2ccc(Cl)cc2)o1,68%,·,108*,31*
CCc1ccc(NC(=O)CSc2ccc(-c3cccnc3)nn2)cc1,?,0%,-4,6
CC(=O)c1cnc2nc(SCc3ccc(Cl)cc3)nn2c1C,-22%,-12%,10,11
Cn1cc(SCC(=O)Nc2ccc3c(c2)OCO3)c2ccccc21,·,?,11,3
O=C(c1cc2ccccc2oc1=O)N1CCN(C(=O)C2CCCO2)CC1 (configuration not stated),-9%,-16%,12,1
Cc1nc(SCC(N)=O)[nH]c(=O)c1Cc1ccc(OC(C)C)cc1,?,1.7µM*,20,8
SMILES,Pf growth 48h,Pf growth 96h,Shiga toxin inh,CHX counter
CCOC(=O)CN1N=C(c2ccc(Cl)cc2)CCC1=O,9%,13µM*,15,12
O=C(CC1CCCCC1)NCc1ccc(Cl)cc1,48%,?,·,27*
O=C(/C=C/c1ccccc1)NC(=S)Nc1ncccn1,0%,-3%,51*,25*
Cc1ccc(S(=O)(=O)CC(=O)Nc2nc3ccccc3s2)cc1,-4%,?,2,-2
O=c1oc2ccccc2cc1-c1csc(NN=C2CCCCC2)n1,126%,i,81*,45*
Cc1ccc(C2CCN(C(=S)NC(C)(C)C)C2)cc1 (configuration not stated),40%,?,76*,31*
Cc1ccc(-c2cc(C(=O)NCCN3CCOCC3)no2)cc1,52%,·,25*,15*
CCc1cc(=O)oc2c3c(cc(OCC(=O)NCc4cccnc4)c12)OC(C)(C)CC3,9.3µM*,?,13,7
Cc1ccc(O)c(/C=N/NC(=O)CN2CCCC2)c1,?,?,26,-2
CN(C(=O)CSc1nc(-c2ccccc2)cs1)C1CCS(=O)(=O)C1 (configuration not stated),18%,·,37,11
COc1ccc(NC(=O)CSc2nc3ccccc3c(=O)n2CCCN2CCCCC2)c(OC)c1,·,9.3µM*,-12,10
C/C(=N\NC(=O)CC#N)c1cc2ccccc2oc1=O,0%,?,29*,16*
CCOC(=O)Nc1nc(-c2ccc(Cl)cc2Cl)cs1,25%,31%,78*,24*
O=C(CN1CCN(c2ccc(Cl)cc2)CC1)NCc1ccccc1,10%,-6%,-6,-4
CCCCNc1c2c(nc3c(-c4ccccc4)c(C)nn13)CCC2,·,9.3µM*,9,6
COc1ccc2cc(C(N)=O)/c(=N/NC(=O)c3ccco3)oc2c1,14%,-19%,9,11
Cc1cccc2nc(CSc3nnnn3-c3ccccc3)cn12,·,-35%,-10,3
O=C(OCc1ccccc1)c1ccc2c(c1)-c1ccccc1C2=O,9.3µM*,?,27*,16*
COc1ccc(N(CC(=O)N2CCCCCC2)S(=O)(=O)c2ccccc2[N+](=O)[O-])c(OC)c1,12µM*,-28%,-9,-2
O=C(Nc1cccnc1)c1ccc(-c2ccc(Cl)cc2)o1,20%,-12%,73*,66*
COc1ccc(/C(C)=N/NC(=O)c2ccc(CSc3nncn3C)cc2)cc1,?,4.1µM*,-6,6
Cn1ncc(C#N)c1NC(=O)c1nn2cccnc2c1Cl,5%,4.7µM*,-13,-4
Cc1ccc(N2C(=O)c3ccccc3NC2(C(=O)O)c2ccccc2)cc1Cl (configuration not stated),95%,11%,99*,66*
CCN1CCc2c(sc(NC(=O)c3ccc(S(=O)(=O)N(C)c4ccccc4)cc3)c2C(=O)NC)C1,2.1µM*,1.5µM*,-7,-2
Cc1cccc(CC(=O)NC2CCCCCC2)c1,7%,-6%,76,14*
SMILES,Pf growth 48h,Pf growth 96h,Shiga toxin inh,CHX counter
COc1ccccc1CNC(=O)[C@H](C)NC(=O)C1CCN(C(=O)[C@@H](N)CCSC)CC1,2%,-4%,7,-2
O=C(c1ccc2c(c1)OCO2)N1CCN(c2ccc(F)cc2)CC1,24%,11%,33,18*
C#CCOCCOCCOCCNc1nc(N2CCOCC2)nc(N2CCN(C(=O)Cn3cc(CC(C)O)nn3)CC2)n1 (configuration not stated),17%,?,-12,-4
Cn1c(-c2cc3ccccc3oc2=O)nc2ccccc21,97%,150%,104*,40*
Cc1ccc2c(Cn3ccnc3)cc(=O)oc2c1C,-10%,12%,44,15
O=C(NCCc1ccc(Cl)cc1)c1ccc2nc[nH]c2c1,24%,0%,76,15
Cc1ncc(CO)c(/C=N/NC(=S)Nc2ccc(C(C)C)cc2)c1O,?,12µM*,5,12
